High-throughput results from PubChem BioAssay.
Only some compounds are listed: those with a hit (about 3.2% of all), similar ones and a draw of the others.
CHT allo act: CHT positive allosteric modulators, primary screen, cell-based, membrane potential dye, choline EC20; CHT-expressing cells; stronger effect = higher value; LV-AA mutant CHT in HEK293 cells; B-score at 10 µM; 310,000 tested, 0.49% active;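 active means initial fluorescence not abnormally high and integrated response B-score, plate-corrected, over 3 SD above library mean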
Kir21 block: inhibitors of mouse Kir2.1 inward-rectifier potassium channel; HEK293-Kir2.1, FluxOR thallium flux fluorescence; stronger effect = lower value; 310,000 tested, 0.85% active; Inward rectifier potassium channel 2 (Mus musculus), P35561; B-score at 10 µM;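 active means fluorescence ratio B-score at or below minus 3 SD of library scores, with starting-brightness B-score within 2 SD, cut at about -4.2 in these data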;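 further: channel flux triggered by added potassium and thallium sulfate stimulus; B-score of peak minus minimum fluorescence over baseline after thallium stimulus; more negative B-score means stronger Kir2.1 block with less thallium influx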
TMEM16A inh: TMEM16A chloride channel inhibitors, primary screen, cell-based, HTS; 310,000 tested, 1.2% active; Anoctamin-1 (Mus musculus), Q8BHY3; HEK293 TMEM16A/YFP iodide influx fluorescence, ionomycin; normalized B-score (activity score, 25-100; higher = stronger inhibition) at 10 µM;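 active means ratio plate-corrected score three or more library SD toward inhibition, starting fluorescence score within five deviations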;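 further: score derived from kinetic fluorescence span divided by baseline fluorescence per well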
CHT block: inhibitors of human choline transporter CHT. High affinity choline transporter 1 (Homo sapiens), Q9GZV3. AID 488975, 2010. 310,000 tested, 0.86% active. B-score at 10 µM. CHT-expressing cells, membrane potential dye, choline response; stronger effect = lower value;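 active means B-score over 3 SD under the library average, and starting fluorescence ratio not unusually high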;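 further: choline stimulus applied at its EC90 after an EC20 pre-addition; B-score computed on integrated fluorescence ratio after choline addition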
Rce1 inh: yeast Rce1p protease inhibitors, primary screen, biochemical, fluorescence, cell-free homogeneous. CAAX prenyl protease 2 (Saccharomyces cerevisiae (strain ATCC 204508 / S288c)), Q03530. calls only. 290,000 tested, 0.27% active. yeast membranes, quenched prenylated peptide cleavage fluorescence;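 active means fall in fluorescence gain of 50% or more versus controls, with final raw signal at or below 3038400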;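 further: plate controls were neutral control wells for no effect and wells lacking membranes for full effect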
Target sequence (Q03530 whole entry, looked up): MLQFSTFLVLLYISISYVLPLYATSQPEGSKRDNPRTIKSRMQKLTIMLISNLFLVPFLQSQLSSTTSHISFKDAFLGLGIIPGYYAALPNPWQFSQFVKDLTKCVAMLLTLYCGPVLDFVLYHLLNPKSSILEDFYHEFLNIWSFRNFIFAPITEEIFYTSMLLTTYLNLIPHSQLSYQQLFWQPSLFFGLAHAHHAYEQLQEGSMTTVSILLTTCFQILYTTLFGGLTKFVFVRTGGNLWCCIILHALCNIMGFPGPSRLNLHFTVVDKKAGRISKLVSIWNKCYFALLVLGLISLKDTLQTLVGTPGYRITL
TMEM16A act: TMEM16A chloride channel activators or potentiators, primary screen, cell-based, HTS; B-score at 10 µM; AID 623877, 2012; HEK293 TMEM16A/YFP-H148Q/I152L, iodide quench fluorescence; stronger effect = lower value; Anoctamin-1 (Mus musculus), Q8BHY3; 340,000 tested, 0.3% active;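 active means fluorescence-ratio B-score plate-corrected deviation score at least 3 library SD below zero, with starting fluorescence score within 5 deviations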;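 further: channel opened by trigger with iodide after compound preincubation; score built on the fluorescence ratio of max minus min over baseline; more negative score means more quench and so TMEM16A activation or potentiation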
The depositor's hits bear a star; i = inactive; . = not tested or not shown; + = active, no number; ! = repeats disagree.

SMILES	CHT allo act	Kir21 block	TMEM16A inh	CHT block	Rce1 inh	TMEM16A act
Cc1[nH]n(C(N)=S)c(=O)c1N=Nc1cccc([N+](=O)[O-])c1C	i	0.44	25*	i	i	i
CCOc1ccc(C2NC(=O)NC(C)=C2C(=O)OCc2ccccc2)cc1 (stereo not drawn)	i	-0.62	i	i	i	i
COc1ccc(-c2cnc3n2CCCCC3)cc1	i	-0.25	i	i	i	i
C=CCn1c(SCC(=O)NCc2ccco2)nnc1C1CCCCC1	i	0.07	i	i	i	i
CC1=C(c2ccccc2)C=NNCC1=O	.	.	.	.	.	i
COCCNC(=O)/C(C#N)=C/C=C/c1ccccc1[N+](=O)[O-]	i	-0.14	i	i	i	i
Cc1cccc(NC(=S)NNc2cccc(Cl)c2)c1	i	-1.6	i	i	i	i
C=CCNc1nc2ccccc2nc1NS(=O)(=O)c1ccc(F)cc1	i	0	i	i	i	i
NCC(c1ccc(Cl)cc1Cl)c1c[nH]c2ccccc12 (stereo not drawn)	i	-8.7*	i	i	i	i
CC(=O)N1CCN(S(=O)(=O)c2cccc(C(=O)NNC(=O)Cn3nc(C)cc3C)c2)CC1	.	.	.	.	.	i
Cc1ccc(NS(=O)(=O)c2ccc(C(=O)N3CCN(c4ncccn4)CC3)cc2)cc1	i	-0.15	25*	i	i	i
O=C1CCN(S(=O)(=O)c2ccccc2)CCN1CCOCc1ccc(F)cc1	i	0.76	i	i	i	i
O=C(NCCCN1CCOCC1)c1cccnc1SCc1ccccc1Cl	i	0.06	i	i	i	i
O=C(COc1ccc(Cl)cc1Cl)NCC1(N2CCOCC2)CCCCC1	.	.	.	.	.	i
CCOc1ccccc1CNS(=O)(=O)c1ccc2[nH]c(=O)sc2c1	i	-5.2*	i	i	i	i
CCCCCCCCCS(=O)(=O)N/N=C/c1cccc([N+](=O)[O-])c1	i	0.88	100*	i	i	i
CNc1nnc(SCC(=O)N2c3ccccc3NC(=O)CC2C)s1 (stereo not drawn)	.	.	.	.	.	i
C/C(CC(=O)Nc1cccc(F)c1)=N\NC(=O)c1ccncc1	i	1	i	i	i	i
C=CCn1c(SCC(=O)OC)nc2sc3c(c2c1=O)CCN(C)C3	6.3*	0.01	i	i	i	.
S=C(Nc1ccccc1Cl)NC1CCN(Cc2ccccc2)CC1	i	-6.7*	i	i	i	i
COc1cccc(NC(=O)CN(C)C(=O)COc2ccccc2Cc2ccccc2)c1	.	.	.	.	.	i
CC(=O)c1cc(F)ccc1OCC(=O)N1CCCc2ccccc21	i	-6.5*	i	i	i	i
COc1ccc(C(C[N+](=O)[O-])c2c(C)[nH]n(-c3ccccc3)c2=O)cc1 (stereo not drawn)	i	-8.7*	i	i	i	i
CCOC(=O)CSC1=C(C#N)C(c2ccc3c(c2)OCO3)CC(=O)N1 (stereo not drawn)	i	-1.1	i	i	i	i
CN(C)CCNC(=O)c1cc2sc3ccccc3c2s1	i	-4.2*	i	i	i	i
Cc1ccc2nc3c(c(Nc4ccc5c(c4)OCCO5)c2c1)CCC3	i	-5.6*	i	i	i	i
CN(C)c1cc(O)c(C(=S)Nc2ccccc2)c(N(C)C)c1	i	-0.11	i	i	+	i
